Laboratory results from the supplement of paper PMC8866396.
± gives the standard deviation of the averaged measurements.

What was measured:
IL-6-GFP PC-9GR = test: cell viability (CCK-8 OD) relative to DMSO control (fraction of control); higher = more viable cells; conditions: compound concentration: 10 uM; treatment time: 48 h
How it was run: (§1)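 PC-9 and PC-9GR lung cancer cells carrying a lentiviral construct that overexpresses IL-6-GFP were seeded in 96-well plates at 3000 cells/well. Every compound in a purchased 510-compound library was applied at a final 10 μM for 48 h, and a parallel set of plates was kept for GFP imaging. Cell viability was read by CCK-8 absorbance, taking each well's optical density as a ratio to the vehicle control well. Two independent replicates were run.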

IL-6-GFP PC-9 = test: as above; conditions: compound concentration: 10 uM; treatment time: 48 h
How it was run: as §1

## CCC(C)C(=O)OC1CC(O)C=C2C=CC(C)C(CCC(O)CC(O)CC(=O)[O-])C21.[Na+] (stereo not drawn) [Pravastatin sodium]
IL-6-GFP PC-9GR
  cell viability: 0.932 ± 0.038
IL-6-GFP PC-9
  cell viability: 1.17 ± 0.016

## CC1CCN(C(=O)CC#N)CC1N(C)c1ncnc2[nH]ccc12.O=C(O)CC(O)(CC(=O)O)C(=O)O (stereo not drawn)
IL-6-GFP PC-9GR
  cell viability: 1.2 ± 0.23
IL-6-GFP PC-9
  cell viability: 1.26 ± 0.04

## CN1CCC(=C2c3ccccc3CCn3c(C=O)cnc32)CC1 [Alcaftadine]
IL-6-GFP PC-9GR
  cell viability: 0.751 ± 0.18
IL-6-GFP PC-9
  cell viability: 1.07 ± 0.21

## C=CC1=C(C)c2cc3nc(cc4[nH]c(cc5[nH]c(cc1n2)c(C)c5C=C)c(C)c4CCC(=O)O)C(CCC(=O)O)=C3C [Protoporphyrin IX]
IL-6-GFP PC-9GR
  cell viability: 0.345 ± 0.26
IL-6-GFP PC-9
  cell viability: 0.995 ± 0.17

## COc1cc2ncnc(Nc3ccc(F)c(Cl)c3)c2cc1OCCCN1CCOCC1.Cl [Gefitinib hydrochloride]
IL-6-GFP PC-9GR
  cell viability: 0.91868 ± 0.00075
IL-6-GFP PC-9
  cell viability: 0.6584 ± 0.0058

## CCC(=O)OCC(=O)C1(OC(=O)CC)C(C)CC2C3CCC4=CC(=O)C=CC4(C)C3(Cl)C(O)CC21C (stereo not drawn) [Beclomethasone dipropionate]
IL-6-GFP PC-9GR
  cell viability: 0.987 ± 0.24
IL-6-GFP PC-9
  cell viability: 0.797 ± 0.12

## Cc1ccc(S(=O)(=O)O)cc1.NC(=O)c1cccc2cn(-c3ccc(C4CCCNC4)cc3)nc12 (stereo not drawn) [Niraparib (MK-4827) tosylate]
IL-6-GFP PC-9GR
  cell viability: 0.764 ± 0.096
IL-6-GFP PC-9
  cell viability: 0.916 ± 0.22

## CCN(CC)Cc1cc(Nc2ccnc3cc(Cl)ccc23)ccc1O.Cl.Cl.O.O [Amodiaquine dihydrochloride dihydrate]
IL-6-GFP PC-9GR
  cell viability: 1.05 ± 0.011
IL-6-GFP PC-9
  cell viability: 0.756 ± 0.039

## Cn1c(=O)cc(N2CCCC(N)C2)n(Cc2ccccc2C#N)c1=O (stereo not drawn) [Alogliptin(SYK-322)benzoate]
IL-6-GFP PC-9GR
  cell viability: 0.986 ± 0.057
IL-6-GFP PC-9
  cell viability: 1.05 ± 0.088

## CC1CC2C3CCC4=CC(=O)C=CC4(C)C3(Cl)C(O)CC2(C)C1(OC(=O)c1ccco1)C(=O)CCl (stereo not drawn) [Mometasone furoate]
IL-6-GFP PC-9GR
  cell viability: 1.12 ± 0.11
IL-6-GFP PC-9
  cell viability: 0.93 ± 0.076

## CC(=O)Oc1cccc2c1C(=O)c1c(OC(C)=O)cc(C(=O)O)cc1C2=O [Diacerein]
IL-6-GFP PC-9GR
  cell viability: 1.14 ± 0.39
IL-6-GFP PC-9
  cell viability: 0.97 ± 0.034

## CC1CC2C3CC(F)C4=CC(=O)C=CC4(C)C3(F)C(O)CC2(C)C1(O)C(=O)CO (stereo not drawn) [Diflorasone]
IL-6-GFP PC-9GR
  cell viability: 0.825 ± 0.11
IL-6-GFP PC-9
  cell viability: 0.833 ± 0.23

## Cc1cn(-c2cc(NC(=O)c3ccc(C)c(Nc4nccc(-c5cnccn5)n4)c3)cc(C(F)(F)F)c2)cn1 [Radotinib]
IL-6-GFP PC-9GR
  cell viability: 0.7942 ± 0.0035
IL-6-GFP PC-9
  cell viability: 1.1 ± 0.038

## C#Cc1cccc(Nc2ncnc3cc4c(cc23)OCCOCCOCCO4)c1 [Icotinib]
IL-6-GFP PC-9GR
  cell viability: 1.18 ± 0.048
IL-6-GFP PC-9
  cell viability: 0.58 ± 0.11

## C1N2CN3CN1CN(C2)C3 [Methenamine]
IL-6-GFP PC-9GR
  cell viability: 1.09 ± 0.19
IL-6-GFP PC-9
  cell viability: 0.9499 ± 0.009

## O=C(O)Cc1ccccc1Nc1c(Cl)cccc1Cl [Diclofenac acid]
IL-6-GFP PC-9GR
  cell viability: 1.07 ± 0.24
IL-6-GFP PC-9
  cell viability: 1.12 ± 0.17

## CC1=C(/C=C/C(C)=C/C=C/C(C)=C/C(=O)O)C(C)(C)CCC1 [Tretinoin]
IL-6-GFP PC-9GR
  cell viability: 1.45 ± 0.45
IL-6-GFP PC-9
  cell viability: 1.03 ± 0.15

## CCCCOC(=O)c1ccccc1Nc1cccc(C(F)(F)F)c1 [Ufenamate]
IL-6-GFP PC-9GR
  cell viability: 0.8299 ± 0.0043
IL-6-GFP PC-9
  cell viability: 0.992 ± 0.24

## CNC(=O)c1cc(Oc2ccc(NC(=O)Nc3ccc(Cl)c(C(F)(F)F)c3)cc2)ccn1.Cc1ccc(S(=O)(=O)O)cc1 [Sorafenib Tosylate]
IL-6-GFP PC-9GR
  cell viability: 0.85 ± 0.18
IL-6-GFP PC-9
  cell viability: 0.524 ± 0.017

## CCOc1ccc(Cc2cc(C34OCC(CO)(O3)C(O)C(O)C4O)ccc2Cl)cc1 (stereo not drawn) [Ertugliflozin]
IL-6-GFP PC-9GR
  cell viability: 1.43 ± 0.46
IL-6-GFP PC-9
  cell viability: 0.987 ± 0.16

## O=NN(CCCl)C(=O)NCCCl [Carmustine]
IL-6-GFP PC-9GR
  cell viability: 1.21 ± 0.32
IL-6-GFP PC-9
  cell viability: 1.26 ± 0.063

## CC[N+](CC)(CC)CCOc1cccc(OCC[N+](CC)(CC)CC)c1OCC[N+](CC)(CC)CC.[I-].[I-].[I-] [Gallamine Triethiodide]
IL-6-GFP PC-9GR
  cell viability: 1.34 ± 0.31
IL-6-GFP PC-9
  cell viability: 1.202 ± 0.0034

## CS(=O)(=O)Nc1cc2occ(NC=O)c(=O)c2cc1Oc1ccccc1 [Iguratimod]
IL-6-GFP PC-9GR
  cell viability: 1.46 ± 0.37
IL-6-GFP PC-9
  cell viability: 1.02 ± 0.19

## COC(=O)c1cc(OC)c2c(c1-c1c(C(=O)OC)cc(OC)c3c1OCO3)OCO2 [Bifendate]
IL-6-GFP PC-9GR
  cell viability: 1.19 ± 0.22
IL-6-GFP PC-9
  cell viability: 1.25 ± 0.027

## CC1CC2C3CCC4=CC(=O)C=CC4(C)C3(F)C(O)CC2(C)C1C(=O)CO (stereo not drawn) [Desoximetasone]
IL-6-GFP PC-9GR
  cell viability: 0.815 ± 0.23
IL-6-GFP PC-9
  cell viability: 1.08 ± 0.093

## O=C(O)Cc1ccccc1Nc1c(Cl)cccc1Cl.OCCN1CCCC1 [Diclofenac Epolamine]
IL-6-GFP PC-9GR
  cell viability: 1.34 ± 0.62
IL-6-GFP PC-9
  cell viability: 1.06 ± 0.16

## NC(CO)(CO)CO [Trometamol]
IL-6-GFP PC-9GR
  cell viability: 0.932 ± 0.18
IL-6-GFP PC-9
  cell viability: 1.09 ± 0.061

## Cc1ccc(C(C)C)cc2c(C)ccc1-2 [Guaiazulene]
IL-6-GFP PC-9GR
  cell viability: 0.98 ± 0.15
IL-6-GFP PC-9
  cell viability: 0.275 ± 0.37

## CC(C)=CCC/C(C)=C/CC/C(C)=C/CCC(=O)OC/C=C(\C)CCC=C(C)C [Gefarnate]
IL-6-GFP PC-9GR
  cell viability: 0.851 ± 0.023
IL-6-GFP PC-9
  cell viability: 1.06 ± 0.17

## Cc1ccc(Nc2c(F)cccc2Cl)c(CC(=O)O)c1 [Lumiracoxib]
IL-6-GFP PC-9GR
  cell viability: 0.626 ± 0.15
IL-6-GFP PC-9
  cell viability: 0.853 ± 0.29

## Cc1c(-c2ccc(-c3ccccc3F)cc2)nc2ccc(F)cc2c1C(=O)O [Brequinar]
IL-6-GFP PC-9GR
  cell viability: 0.402 ± 0.11
IL-6-GFP PC-9
  cell viability: 0.42356 ± 0.00032

## CC(=O)Oc1ccccc1C(=O)O [Aspirin]
IL-6-GFP PC-9GR
  cell viability: 1.05 ± 0.027
IL-6-GFP PC-9
  cell viability: 1.23 ± 0.12

## CCC1(O)C(=O)OCc2c1cc1n(c2=O)Cc2cc3cc(O)ccc3nc2-1 [(S)-10-Hydroxycamptothecin]
IL-6-GFP PC-9GR
  cell viability: 0.466 ± 0.076
IL-6-GFP PC-9
  cell viability: 0.433 ± 0.032

## Nc1ccc(C(=O)[O-])c(O)c1.[Na+] [Sodium 4-Aminosalicylate]
IL-6-GFP PC-9GR
  cell viability: 1.02 ± 0.3
IL-6-GFP PC-9
  cell viability: 0.895 ± 0.055

## C=C1c2cccc(O)c2C(=O)C2=C(O)C3(O)C(=O)C(C(N)=O)=C(O)C(N(C)C)C3C(O)C12.Cl (stereo not drawn) [Methacycline HCl]
IL-6-GFP PC-9GR
  cell viability: 0.894 ± 0.32
IL-6-GFP PC-9
  cell viability: 1 ± 0.072

## COc1cc(C2Oc3cc(C4Oc5cc(O)cc(O)c5C(=O)C4O)ccc3OC2CO)ccc1O (stereo not drawn) [Silibinin]
IL-6-GFP PC-9GR
  cell viability: 1.36 ± 0.07
IL-6-GFP PC-9
  cell viability: 1.15 ± 0.099

## Cc1ccc(C2OC(CO)C(O)C(O)C2O)cc1Cc1ccc(-c2ccc(F)cc2)s1 (stereo not drawn) [Canagliflozin]
IL-6-GFP PC-9GR
  cell viability: 1.14 ± 0.12
IL-6-GFP PC-9
  cell viability: 1.16 ± 0.15

## O=C(/C=C/c1ccc(O)c(O)c1)OC(Cc1ccc(O)c(O)c1)C(=O)O (stereo not drawn) [Rosmarinic acid]
IL-6-GFP PC-9GR
  cell viability: 1.12 ± 0.24
IL-6-GFP PC-9
  cell viability: 1.14 ± 0.059

## COC1CC2CCC(C)C(O)(O2)C(=O)C(=O)N2CCCCC2C(=O)OC(C(C)CC2CCC(OC(=O)C(C)(CO)CO)C(OC)C2)CC(=O)C(C)/C=C(\C)C(O)C(OC)C(=O)C(C)CC(C)/C=C/C=C/C=C/1C (stereo not drawn)
IL-6-GFP PC-9GR
  cell viability: 0.524 ± 0.54
IL-6-GFP PC-9
  cell viability: 0.698 ± 0.12

## C=CCC1/C=C(\C)CC(C)CC(OC)C2OC(O)(C(=O)C(=O)N3CCCCC3C(=O)OC(/C(C)=C/C3CCC(O)C(OC)C3)C(C)C(O)CC1=O)C(C)CC2OC (stereo not drawn) [Tacrolimus (FK506)]
IL-6-GFP PC-9GR
  cell viability: 1.14 ± 0.079
IL-6-GFP PC-9
  cell viability: 1.34 ± 0.11

## CC(C)C1C(=O)NC(CCCNC(=N)N)C(=O)NCC(=O)NC(CC(=O)O)C(=O)NC(Cc2ccccc2)C(=O)N1C.O=C(O)C(F)(F)F (stereo not drawn)
IL-6-GFP PC-9GR
  cell viability: 1.13 ± 0.28
IL-6-GFP PC-9
  cell viability: 1.26 ± 0.087

## O=C([O-])CC(O)(CC(=O)[O-])C(=O)[O-].O=C([O-])CC(O)(CC(=O)[O-])C(=O)[O-].[BiH6+3].[K+].[K+].[K+] [Gastrodenol]
IL-6-GFP PC-9GR
  cell viability: 0.722 ± 0.25
IL-6-GFP PC-9
  cell viability: 0.986 ± 0.29

## O.O.O=C([O-])CCNC(=O)c1ccc(N=Nc2ccc(O)c(C(=O)[O-])c2)cc1.[Na+].[Na+] [Balsalazide disodium]
IL-6-GFP PC-9GR
  cell viability: 1.24 ± 0.25
IL-6-GFP PC-9
  cell viability: 1.34 ± 0.11

## CS(=O)(=O)O.Cc1ccc(NC(=O)c2ccc(CN3CCN(C)CC3)cc2)cc1Nc1nccc(-c2cccnc2)n1 [Imatinib Mesylate (STI571)]
IL-6-GFP PC-9GR
  cell viability: 1.26 ± 0.07
IL-6-GFP PC-9
  cell viability: 1.1 ± 0.1

## CC/C(=C(\c1ccccc1)c1ccc(OCCN(C)C)cc1)c1ccccc1.O=C(O)CC(O)(CC(=O)O)C(=O)O [Tamoxifen]
IL-6-GFP PC-9GR
  cell viability: 1.2165 ± 0.0005
IL-6-GFP PC-9
  cell viability: 0.589 ± 0.053

## S=c1nc[nH]c2nc[nH]c12 [Mercaptopurine (6-MP)]
IL-6-GFP PC-9GR
  cell viability: 1.13 ± 0.24
IL-6-GFP PC-9
  cell viability: 1.33 ± 0.29

## N.N.O=C([O-])C1(C(=O)[O-])CCC1.[Pt+2] [Carboplatin]
IL-6-GFP PC-9GR
  cell viability: 1.19 ± 0.012
IL-6-GFP PC-9
  cell viability: 1.12 ± 0.074

## O=C(/C=C/c1cccc(S(=O)(=O)Nc2ccccc2)c1)NO [Belinostat (PXD101)]
IL-6-GFP PC-9GR
  cell viability: 0.374 ± 0.026
IL-6-GFP PC-9
  cell viability: 0.262 ± 0.075

## CN1C(=O)/C(=C2/C(=O)Nc3ccccc32)c2ccccc21 [Meisoindigo]
IL-6-GFP PC-9GR
  cell viability: 1.39 ± 0.44
IL-6-GFP PC-9
  cell viability: 1.02 ± 0.21
